A3A deaminase: blocks human APOBEC3A ssDNA deamination | P31941 | AID 493011 | 330,000 compounds, 0.41% hits | recombinant A3A, FAM/TAMRA ssDNA deamination fluorescence | inhibition, % at 20 µM;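 active means at least 40% inhibition at 20 µM here, with at most 30% in a related deaminase screen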;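 further: plate controls were A3A with DMSO for no effect and wells lacking A3A enzyme for full effect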
Target sequence (P31941 whole entry, looked up): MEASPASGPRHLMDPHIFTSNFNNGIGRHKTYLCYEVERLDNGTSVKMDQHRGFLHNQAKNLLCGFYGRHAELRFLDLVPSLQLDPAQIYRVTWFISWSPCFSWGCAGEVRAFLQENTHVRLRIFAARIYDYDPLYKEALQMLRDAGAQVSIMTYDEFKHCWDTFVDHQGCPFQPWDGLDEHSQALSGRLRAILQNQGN
NRP1-CendR mod: modulators of CendR peptide binding to human neuropilin-1; O14786; FAM-RPARPAR peptide binding to NRP-1, fluorescence polarization; inhibition, % at 25 µM; 360,000 compounds, 0.85% hits;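 active means inhibition or corrected inhibition above about 18%, plus a signal ratio from 0.5 to 1.5, limit read from the data, passing the limit was not always enough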
CR mimetic SO: yeast age-related superoxide inhibition as caloric restriction mimetic | S. cerevisiae aged cells, superoxide DHE fluorescence; stronger effect = lower value | superoxide response (% of plate mean), % at 10 µM | 330,000 compounds, 0.18% hits | AID 2690;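 active means superoxide response under a set limit, about three screen SD below normal, cut at about 65% in these data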;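 further: yeast aged for seven days with compound at 30 °C before DHE staining; 100% = average MFI of all compound-treated wells on the plate with controls excluded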
M18AAP inhibitor: PfM18AAP enzyme inhibition. 290,000 compounds, 1.2% hits. inhibition, % at 7.35 µM. AID 1822. recombinant PfM18AAP, H-Glu-NHMec fluorogenic cleavage;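 active means inhibition above the campaign mean inhibition over all tested compounds plus 3 SD, cut at about 28% in these data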;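 further: 0% = plate median of test compound wells and 100% = 2 mM ZnCl2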
ALR H2O2 inh: human ALR oxidase inhibition via reduced H2O2 | P55789 | purified ALR, DTT oxidation, H2O2 HRP-luminol luminescence | inhibition, % (concentration not given with the values) | 290,000 compounds, 3.8% hits;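 active means mean replicate inhibition above about 79%, with every replicate also reaching it, limit read from the data; inconclusive means only one of the two criteria met; inactive means mean below limit and not every replicate reaching it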
Target sequence (P55789 whole entry, looked up): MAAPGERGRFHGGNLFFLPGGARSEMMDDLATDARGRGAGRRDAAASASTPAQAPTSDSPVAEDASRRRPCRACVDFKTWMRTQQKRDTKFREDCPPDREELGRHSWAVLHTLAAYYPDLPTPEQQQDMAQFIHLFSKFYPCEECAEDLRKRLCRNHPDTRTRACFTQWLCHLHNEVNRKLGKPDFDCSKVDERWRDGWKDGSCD
A3G deaminase: APOBEC3G (human) deaminase inhibition. Q9HC16. recombinant A3G, ssDNA deamination FAM/TAMRA fluorescence. inhibition, % at 20 µM. 330,000 compounds, 0.28% hits;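 active means inhibition of at least 40% at 20 µM, with no more than 30% in the related APOBEC3A deaminase screen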;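 further: plate controls were DMSO wells with A3G for no effect and wells lacking A3G enzyme for full effect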
* = called active by the depositor; i = inactive; ? = inconclusive; . = not tested or not shown. The list is not random: actives were taken first. Their share in the collection is about 5.2%.

SMILES | A3A deaminase | NRP1-CendR mod | CR mimetic SO | M18AAP inhibitor | ALR H2O2 inh | A3G deaminase
COc1cccc(C(=O)C(=O)c2cccc(OC)c2OC)c1OC | . | 9 | . | . | . | .
O=C(C1=C[C@@H](c2csc3ccccc23)C[C@@H](OCCCCO)O1)N1CCN(Cc2ccc3c(c2)OCO3)CC1 | -4 | 11 | 100 | -2 | -12 | -14
Fc1ccc(C(c2nnnn2CCc2ccccc2)N2CCCc3ccccc32)cc1 (stereo not given) | 1 | -4 | 90 | 1 | -5 | -4
COc1ccc(Br)cc1/C=C(\C(=O)O)c1ccc(S(=O)(=O)N2CCCC2)s1 | 30 | 15 | 96 | . | 6 | 9
Cc1oc(-c2ccccc2)cc1C(=O)Nc1cccc(/C=C\C(=O)O)c1 | -2 | -13 | 103 | -4 | 96* | -6
Cc1ccc(S(=O)(=O)/N=C2\C=C(Nc3cccc(C(=O)O)c3)C(=O)c3ccccc32)c(C)c1 | 6 | 38* | 102 | 16 | 17 | 5
O=C(CN1CC[n+]2c(-c3cccs3)csc21)c1ccc(Br)cc1 | 0 | -1 | 95 | -10 | 98* | -5
Cc1nc(N2CCN(Cc3ccccc3)CC2)[nH]c(=O)c1C | 0 | 12 | 90 | -11 | -9 | 1
CCN1CCN(C(=O)c2ccccc2Nc2ccc(SC(F)F)cc2)CC1 | 0 | 7 | 97 | 1 | 90* | -3
O=C1OC(c2ccccc2)=C/C1=C/N1CCCCC1 | -3 | -20 | 98 | 2 | 85* | 3
CCN(CC)c1ccc(NC(=O)c2[nH]c(C)c(C(C)=O)c2C)c(C)c1 | -1 | -14 | 105 | -9 | 53 | -5
S=c1[nH]nc(-c2cccc3ccccc23)n1-c1cccnc1 | -3 | 4 | 102 | 19 | 91* | 30
O=C1CCC[C@@H]2Cc3nc4ccccc4cc3[C@@H]3CCN1[C@H]23 | . | 2 | . | . | . | .
O=C(Nc1nc(=O)n(C(=O)c2cccc(C(F)(F)F)c2)s1)c1ccccc1 | -1 | -2 | 94 | 1 | 97* | -4
Cc1ccc(-n2nccc2-c2nn(-c3cccc(C(F)(F)F)c3)c(=O)n(C)c2=O)cc1 | 4 | -2 | 81 | -5 | -4 | 0
CCOC(=O)Oc1ccc2c(=O)c(Oc3cccc(C)c3)coc2c1 | 0 | 10 | 143 | -1 | 96* | 0
CC(=O)Nc1nc(-c2ccc3c(c2)CCO3)cs1 | 0 | -2 | 111 | -5 | -10 | -3
Cc1c(NC(=S)N/N=C/C=C/c2ccc([N+](=O)[O-])cc2)c(=O)n(-c2ccccc2)n1C | -3 | 36* | 113 | 19 | 27 | -7
COc1cc(CNC(C)C)c(Br)cc1OC1CCCC1 | -1 | 1 | 88 | -1 | -6 | -3
Cc1oc(-c2ccccc2Cl)nc1CS(=O)CC(=O)NCc1ccco1 (stereo not given) | -6 | 0 | 102 | 7 | 98* | -9
C=CCn1c(SCC(=O)Nc2ccc(O)cc2)nc2sc(CC)cc2c1=O | -3 | -1 | 107 | 5 | 97* | -9
COc1ccccc1C(=O)N1CCN(Cc2ccc3c(c2)OCO3)CC1 | 1 | 1 | 91 | 4 | 47 | 2
CCCNC(=S)Nc1ccc(CC(=O)OC)cc1 | -1 | 24* | 90 | 7 | 2 | -6
Cc1n(N)c2ccccc2[n+]1CC(=O)c1ccccc1 | -2 | 2 | 88 | 6 | -9 | -8
CC(C)c1ccc(S(=O)(=O)/N=C2/C=C(Sc3ncn[nH]3)C(=O)c3ccccc32)cc1 | . | -6 | 144 | 31* | -64 | .
COc1ccccc1N1CCN(C2CCN(C3CCC(c4ccccc4)CC3)CC2)CC1 (stereo not given) | -1 | . | 102 | -8 | . | -12
C#Cc1ccc([C@@H]2C=C(C(=O)NC3CC3)O[C@H](OCC)[C@H]2CCCO)cc1 | -3 | 18 | 105 | . | -14 | -6
COc1ccc(/C=C2\C(=O)ON=C2c2ccccc2)cc1 | -2 | -9 | 74 | 24 | 98* | 0
O=c1[nH]c(=O)n(Cc2ccccc2)c2nc(-c3cccs3)n(CCO)c12 | -3 | . | 100 | 2 | . | -6
CCOC(=O)N1CCN(S(=O)(=O)c2ccc(C(=O)NNc3nc4ccc(Cl)cc4s3)cc2)CC1 | -3 | -2 | 96 | 7 | 98* | -7

Source: PubChem BioAssay (several laboratories)
